# Reference: PubChem BioAssay (Tox21)
# Activity calls are given as the source filed them. Where a call stands in place of a potency, no number is given. Calls follow the shape of the full dose curve.
# Target: Acetylcholinesterase (Homo sapiens) (UniProt P22303)
# Assay: Acetylcholinesterase (AChE) small molecule antagonists: enzyme-based qHTS assay with human liver microsomes (AID 1347399); also: nearly all actives have a fitted effect of over 60% in size
# Conditions: Potency: qHTS inhibition; outcome: qHTS inhibition; series mostly up to 115 µM
# Summary of the method: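 Recombinant human AChE (50 mU/mL in the enzyme mix) and human liver microsomes (0.25 mg/mL final) were preincubated with compound and NADPH (0.25 mg/mL final) for 30 min at 37 C. Acetylthiocholine/DTNB was then added; thiocholine was read colorimetrically after 10 min at room temperature.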
# Acetylcholinesterase (Homo sapiens), sequence (P22303 whole entry, looked up): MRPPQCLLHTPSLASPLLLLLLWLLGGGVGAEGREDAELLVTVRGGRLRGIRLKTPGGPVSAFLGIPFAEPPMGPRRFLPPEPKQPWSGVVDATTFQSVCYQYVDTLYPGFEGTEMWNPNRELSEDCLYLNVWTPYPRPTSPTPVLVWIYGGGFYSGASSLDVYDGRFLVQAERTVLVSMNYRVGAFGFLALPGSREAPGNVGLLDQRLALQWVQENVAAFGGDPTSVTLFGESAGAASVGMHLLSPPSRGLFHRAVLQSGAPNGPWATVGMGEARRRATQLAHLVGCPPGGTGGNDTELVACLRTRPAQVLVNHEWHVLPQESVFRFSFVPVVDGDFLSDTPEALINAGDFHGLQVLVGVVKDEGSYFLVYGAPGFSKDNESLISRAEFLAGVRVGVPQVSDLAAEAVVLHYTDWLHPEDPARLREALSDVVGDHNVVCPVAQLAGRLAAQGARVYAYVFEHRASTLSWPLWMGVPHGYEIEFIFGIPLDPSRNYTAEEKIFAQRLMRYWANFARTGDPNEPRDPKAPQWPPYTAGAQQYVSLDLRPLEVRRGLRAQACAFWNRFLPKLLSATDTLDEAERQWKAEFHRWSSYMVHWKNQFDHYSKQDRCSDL
row,SMILES,Potency
1,COS(=O)(=O)C(F)(F)F,inactive
2,CCCOCC(C)O (stereo not given),inactive
3,CC(C)=NNC(N)=S,inactive
4,CCO[Si](CCCN=C=O)(OCC)OCC,inactive
5,CCC/C=C(\C=O)CC,inactive
6,CC(C)OP(=O)(CP(=O)(OC(C)C)OC(C)C)OC(C)C,inactive
7,COC(=O)/C=C/c1ccccc1,inactive
8,COc1cccc2c1C(=O)c1c(O)c3c(c(O)c1C2=O)C[C@@](O)(C(=O)CO)C[C@@H]3O[C@H]1C[C@H](N)[C@H](O)[C@H](C)O1,inactive
9,Nc1cc(Cl)c(N)c(Cl)c1,inactive
10,CCCCCCCCCCCCc1ccc(O)cc1,inactive
11,C=CCCC=C,inactive
12,CCn1nc(C)c2c1C(=O)NCC(c1ccc(O)cc1)=N2,inactive
13,CC[C@H]1OC(=O)[C@H](C)[C@@H](O[C@H]2C[C@@](C)(OC)[C@@H](O)[C@H](C)O2)[C@H](C)[C@@H](O[C@@H]2O[C@H](C)C[C@H](N(C)C)[C@H]2O)[C@](C)(O)C[C@@H](C)/C(=N\OCOCCOC)[C@H](C)[C@@H](O)[C@]1(C)O,inactive
14,CC(C)COC(=O)c1ccccc1O,inactive
15,CCCCCCc1ccc(O)cc1O,inactive
16,CC(=O)N(CC(O)CO)c1c(I)c(C(=O)NCCO)c(I)c(C(=O)NCC(O)CO)c1I (stereo not given),inactive
17,Oc1ccc2c(c1)OC[C@@H](N1CCC(O)(c3ccc(F)cc3)CC1)[C@H]2O,inactive
18,O=C(O)Cc1cn(-c2ccccc2)nc1-c1ccc(Cl)cc1,inactive
19,c1ccc(SCCSc2ccccc2)cc1,inactive
20,FC(F)(F)c1ccccc1Cl,inactive

row,SMILES,Potency
1,CCCCCCOC(=O)CCCCCCCC(=O)OCCCCCC,inactive
2,Nc1nc(N)c2nc(-c3ccccc3)c(N)nc2n1,inactive
3,C=C(C)C(=O)OCCO,inactive
4,O=[N+]([O-])c1cccc(Cl)c1,inactive
5,C/C=C/C(=O)O,inactive
6,CCCCCCCCS(=O)(=O)Cl,inactive
7,CC(=O)c1c(C)c([N+](=O)[O-])c(C(C)(C)C)c([N+](=O)[O-])c1C,inactive
8,COC(=O)CC(C)CCC=C(C)C (stereo not given),inactive
9,CC(C)c1ccc2c(C(C)C)cc(C(C)C)c(S(=O)(=O)O)c2c1,inactive
10,O=C(O)CCNC(=O)c1ccc(N=Nc2ccc(O)c(C(=O)O)c2)cc1,inactive
11,O=CC1CC=CCC1 (stereo not given),inactive
12,CN(CCOc1ccc(CC2SC(=O)NC2=O)cc1)c1ccccn1 (stereo not given),inactive
13,C=CC(=O)OCC(C)OCC(C)OCC(C)OC(=O)C=C (stereo not given),inactive
14,O=[N+]([O-])c1ccccc1C(F)(F)F,inactive
15,Cc1cc(CCCOc2c(C)cc(-c3noc(C(F)(F)F)n3)cc2C)on1,inactive
16,c1ccc(CC2=NCCN2)cc1,inactive
17,Nc1ncnc(Nc2ccccc2)n1,inactive
18,CC(COC(=O)c1ccccc1)OC(=O)c1ccccc1 (stereo not given),inactive
19,CC(C)NCC(O)c1cc(O)cc(O)c1 (stereo not given),inactive
20,CNc1c2c(nn1C)CCCC2,inactive
